# Test results from the supplement of paper PMC9399229.
# Values joined by “and” are separate entries in the source; they are usually repeats but may differ in a detail not shown here. Identical values can stand only once. Counter-ions that a name gives are not always drawn. ± gives the standard deviation of the averaged measurements. In all, about 1,900 compounds were measured (“relative cell viability (CellTiter-Glo), compound alone”: median about 1, lowest 2% from about 0.16 on). The list comes from a sample in which the lowest values are over-represented; it also holds similar structures and randomly drawn compounds.
# Tested on: Hep3B
# Assay: relative cell viability (CellTiter-Glo), compound alone (fraction); higher = more viable cells (less growth inhibition)
# Conditions: cabozantinib 0 µM; 4 days
row,Compound,relative cell viability
1,C[C@@H](O[C@H]1OCCN(Cc2nn(P(=O)(O)O)c(=O)[nH]2)[C@H]1c1ccc(F)cc1)c1cc(C(F)(F)F)cc(C(F)(F)F)c1 [Fosaprepitant dimeglumine salt],1.04 ± 0.1
2,O=C(O)C1=CO[C@@H](O[C@@H]2O[C@H](CO)[C@@H](O)[C@H](O)[C@H]2O)[C@@H]2C(CO)=CC[C@H]12 [Geniposidic acid],1.04 ± 0.16
3,CNC(=O)c1ccccc1Nc1nc(Nc2ccc(N3CCOCC3)cc2OC)ncc1Cl,0.273 ± 0.0076
4,CCOc1cc(N2CCC(O)CC2)ccc1Nc1ncc2c(n1)N(C)c1ccccc1C(=O)N2C,1.14 ± 0.05
5,COc1cc(N2CCC(N)CC2)ccc1Nc1ncc(Cl)c(-c2c[nH]c3ccccc23)n1,0.138 ± 0.00027
6,Nc1ncnc2c1C(=O)N(c1ccc([C@H]3CC[C@H](CC(=O)O)CC3)cc1)CCO2,1.289 ± 0.0053
7,CC(C)C[C@H](NP(=O)(O)O[C@@H]1O[C@@H](C)[C@H](O)[C@@H](O)[C@H]1O)C(=O)N[C@@H](Cc1c[nH]c2ccccc12)C(=O)O [Phosphoramidon Disodium Salt],1.169 ± 0.0058
8,Cn1nnc2c(C(N)=O)ncn2c1=O [Temozolomide],1.25 ± 0.15
9,Cc1cc(N2CCOCC2)ccc1Nc1nc(NC2CCCCC2)c2[nH]cnc2n1,0.971 ± 0.072
10,CC(C)(C)c1ccc(-c2nc3ccccc3[nH]2)cc1,0.591 ± 0.042
11,COc1cc2c(c(OC)c1OC)-c1c(cc3c(c1OC)OCO3)CC(C)C(C)C2 (centres undefined) [Schisandrin B (Sch B)],0.988 ± 0.053
12,Nc1ccc2ncnc(NCCc3ccc(Oc4ccccc4)cc3)c2c1,1.22 ± 0.066
13,Cn1nnc(-c2ccc3c(c2)[nH]c2nc(Cc4ccccc4)nc(NC4CCC(N)CC4)c23)n1 (centres undefined),0.194 ± 0.0028
14,CN(C)CCC[C@@]1(c2ccc(F)cc2)OCc2cc(C#N)ccc21 [Escitalopram Oxalate],1.13 ± 0.13
15,N#CSc1cc(SC#N)c(N)nc1N,1.061 ± 0.0035
16,CCOC(=O)c1ccc(N2NC(=O)C(=Cc3ccc([N+](=O)[O-])o3)C2=O)cc1,0.977 ± 0.14
17,Cn1cc(-c2ccc3c(c2)CCN3C(=O)Cc2cccc(C(F)(F)F)c2)c2c(N)ncnc21,1.34 ± 0.066

row,Compound,relative cell viability
1,CC(C)(C)c1cc(C(=O)C(C#N)=NNc2cccc(Cl)c2)no1,1.11 ± 0.17
2,O=C(NC1CCOCC1)c1ccc(-c2cc(-c3c[nH]nc3-c3ccccn3)ccn2)cc1,1.23 ± 0.2
3,O=C(NC1CCNCC1)c1n[nH]cc1NC(=O)c1c(Cl)cccc1Cl,0.157 and 0.162
4,CC(=O)OCOC(=O)CN(CC(=O)OCOC(C)=O)c1ccccc1OCCOc1ccccc1N(CC(=O)OCOC(C)=O)CC(=O)OCOC(C)=O,1.12 ± 0.016
5,CNC(=O)[C@@H](c1ccccc1)N1CCc2cc(OC)c(OC)cc2[C@@H]1CCc1ccc(C(F)(F)F)cc1 [Almorexant HCl],1.19 ± 0.11
6,Cc1c(N(C)C)c(=O)n(-c2ccccc2)n1C [Amidopyrine],1.07 ± 0.062
7,COc1ccc2c(Oc3ccc(NC(=O)c4c(C)n(CC(C)(C)O)n(-c5ccccc5)c4=O)nc3)ccnc2c1,1.16 ± 0.024
8,O=C(NNc1nc2cc(F)ccc2n2cccc12)c1cnccn1,0.383 ± 0.013
9,C=C1C(=O)[C@]23[C@H](O)[C@H]1CC[C@H]2[C@@]12CO[C@]3(O)[C@@H](O)[C@@H]1C(C)(C)CC[C@@H]2O [Oridonin],0.9649 ± 0.0085
10,CCS(=O)(=O)N1CC(CC#N)(n2cc(-c3ncnc4[nH]ccc34)cn2)C1,0.983 ± 0.088
11,CO[C@H]1/C=C\C=C(/C)C(=O)NC2=CC(=O)C(NCCN(C)C)=C(C[C@@H](C)C[C@H](OC)[C@H](O)[C@@H](C)/C=C(\C)[C@@H]1OC(N)=O)C2=O [17-DMAG (Alvespimycin) HCl],0.267 ± 0.043
12,CN1CC[C@H](c2c(O)cc(O)c3c(=O)cc(-c4ccccc4Cl)oc23)[C@H](O)C1 [Flavopiridol (Alvocidib)],0.143 ± 0.043
13,CN1CC[C@H](c2c(O)cc(O)c3c(=O)cc(-c4ccccc4Cl)oc23)[C@H](O)C1 [Flavopiridol HCl],0.183 ± 0.015
14,CC(=O)N1c2ccc(-c3ccc(C(=O)O)cc3)cc2[C@H](Nc2ccc(Cl)cc2)C[C@@H]1C,0.698 ± 0.027
15,N#Cc1c(NC(=O)c2cccc3ccccc23)sc2c1CCCC2 [JNK Inhibitor IX],1.1 ± 0.056
16,Cc1cc2c(cc1CC(=O)c1sccc1S(=O)(=O)Nc1onc(C)c1Cl)OCO2 [Sitaxentan sodium],1.18 ± 0.062
17,COc1cc(OC)c2c(=O)[nH]c(-c3cc(C)c(OCCO)c(C)c3)nc2c1,0.805 ± 0.0086
